# Measurements taken from PubChem BioAssay AID720706 (Broad Institute, 2013).
# Among all 350,000 compounds or so, about 5,500 (1.6%) were called active.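 Rule for the calls: active = significant combined selectivity score with lowered wild-type GFP, culture density cut under 30%, mutant RFP and density less affected; inactive = any of these conditions unmet.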 The list comes from a sample in which actives are over-represented; it also holds similar structures and randomly drawn compounds.
# Experiment: GFP drop in mixed WT/humanized-ribosome E. coli culture – GFP/RFP fluorescence, OD600, single point, bacterial rRNA inhibitor project, primary screen (AID 720706)
# Conditions: E. coli WT GFP vs humanized-ribosome RFP mutants, 24 h; GFP signal change (wild-type ribosome): stronger effect = lower value, DMSO median 0, no signal -100; OD600 change: measured here: OD600 growth, DMSO median 0, no signal -100; RFP signal change: measured here: RFP humanized mutant strains, DMSO median 0, no signal -100, concentration not given here
Structure (SMILES),GFP signal change (wild-type ribosome),OD600 change [%],RFP signal change [%]
CC1CCN(C(=O)CCNC(=O)c2ccccc2)CC1,9.31% (inactive),16.3,-0.0995
Cc1noc(C)c1NC(=O)Nc1ccc2c(c1)C(=O)N([C@@H](C)CO)C[C@H](C)[C@@H](CN(C)C(=O)C1CCCCC1)OCCCC[C@@H](C)O2,1.51% (inactive),8.89,-0.802
COc1ccccc1NC(=O)N1CC(=O)N2[C@@H](CO)[C@H](c3ccc(C#CC4CC4)cc3)[C@@H]2C1,-2.35% (inactive),-11.8,0.376
COc1ccc(C(C)=O)cc1COc1ccc(Cl)c(C)c1,-21% (active),2.55,1.65
CCCN(C)C[C@H]1OCCCC[C@@H](C)Oc2ccc(NC(=O)Nc3ccc(F)cc3)cc2C(=O)N([C@@H](C)CO)C[C@H]1C,-3.85% (inactive),-9.95,3.72
Cc1ccc(C(=O)OCC(=O)NCc2cc(C)c(O)c(C)c2)cc1S(=O)(=O)N1CCCCC1,-24.5% (active),-17,-2.51
O=C(COc1ccc(Cl)cc1)NC(=S)Nc1ccccc1N1CCOCC1,-9.68% (inactive),-9.44,-2.65
COc1ccc(-c2cnc3c(c2)C(=O)N([C@H](C)CO)C[C@@H](C)[C@H](CN(C)C(=O)Cc2ccncc2)O3)cc1,-1.52% (inactive),2.2,-0.471
C[C@@H]1COCc2cnnn2CC[C@H](Cc2ccccc2)C(=O)N1,1.97% (inactive),6.09,0.175
Cc1ccc(S(=O)(=O)N2CCN(C(=O)c3cccs3)CC2)cc1,0.592% (inactive),-2.53,-0.742
CN1c2ccc(Br)cc2[C@@H]2[C@@H](CCN2C(=O)C2CCCC2)[C@H]1CO,-37% (inactive),-68.3,0.745
CC(=O)Nc1cccc2c1O[C@@H](CN(C)C(C)=O)[C@@H](C)CN(C)C2=O,-0.3% (inactive),2.46,-0.39
O=S(=O)(Nc1ccc(OC(F)(F)F)cc1)c1cccc2nonc12,-39% (active),-15.7,-10.9
CC(=O)N1N=C(c2ccccc2)OC1c1cccnc1 (stereo not drawn),9.41% (inactive),-5.18,-3.3
O=C(N/N=C/c1ccco1)c1ccc(NC(=O)C2CC2)cc1,33.5% (inactive),14.7,3.89
COc1ccc2c3c(n(C)c2c1)[C@@H](CO)N(S(C)(=O)=O)CC31CCN(C(=O)C2CCC2)CC1,-4.54% (inactive),-7.74,-2.66
O=C(Cn1cc(/C=N/NC(=O)c2cccc(C(F)(F)F)c2)c2ccccc21)Nc1ccc(F)cc1,-1.48% (inactive),-0.221,-3.15
CN(Cc1ccccc1)C(=O)C1CCCN(c2ncnc3c2nc2n3CCCCC2)C1 (stereo not drawn),-30.8% (active),-19.4,-2.82
C[C@H]1CCCCO[C@@H](CN(C)Cc2ccncc2)[C@@H](C)CN([C@@H](C)CO)C(=O)c2cc(NC(=O)Nc3ccc(F)cc3)ccc2O1,1.44% (inactive),2.48,-0.987
O=S1(=O)CCOC[C@H](Cc2ccccc2)N1Cc1ccccc1Br,-13.5% (inactive),-12.2,-2.23
C=CCn1c(-c2sc(-c3ccccc3)nc2C)n[nH]c1=S,-24.3% (active),-5.31,7.62

Structure (SMILES),GFP signal change (wild-type ribosome),OD600 change [%],RFP signal change [%]
CCCN1[C@H](C(=O)N[C@H](C)c2ccccc2)[C@@H](CO)[C@@H]2Cn3c(ccc(-c4ccccc4)c3=O)[C@@H]21,-1.92% (inactive),-37.1,14.2
COc1ccc(CNC(=O)COC(=O)c2ccc(C)c(S(=O)(=O)N3CCOCC3)c2)cc1OC,-1.36% (inactive),-0.45,4.29
C[C@@H]1CCCCO[C@H](CN(C)C(=O)NC2CCCCC2)[C@@H](C)CN([C@H](C)CO)C(=O)c2cc(NC(=O)CCC(F)(F)F)ccc2O1,-0.169% (inactive),-3.94,-2.49
Cc1ccc(-n2c(SCC(=O)Nc3ncc(Cl)cc3Cl)nc3ccccc32)cc1,-23.3% (inactive),-16.7,11.6
C/C=C/c1ccc2c(c1)[C@H]1[C@H](CCN1S(=O)(=O)c1cn(C)cn1)[C@H](CO)N2,13.7% (inactive),27.2,4.63
O=S1(=O)N=C(N(CCO)/N=C/c2ccccc2F)c2ccccc21,-21.1% (active),-9.01,2.34
CC(NC(=O)Nc1cccc([N+](=O)[O-])c1)c1ccc2c(c1)OCO2 (stereo not drawn),-34.5% (active),-26.4,-5.09
C[C@@H]1CN([C@@H](C)CO)C(=O)Cc2cc(NS(=O)(=O)c3ccc(Cl)cc3)ccc2O[C@H]1CN(C)C(=O)Nc1cccc2ccccc12,-0.7% (inactive),-5.33,1.87
C[C@H]1CN([C@@H](C)CO)C(=O)c2cc(C3=CCCC3)cnc2O[C@H]1CN(C)C(=O)Nc1ccc(F)cc1,-0.884% (inactive),7.11,-0.613
COCCNC(=O)C[C@@H]1C[C@@H]2c3cc(NS(=O)(=O)c4ccccc4)ccc3O[C@@H]2[C@H](CO)O1,1.27% (inactive),4,-0.545
C[C@@H]1CN([C@H](C)CO)C(=O)Cc2cc(NC(=O)C3CCCCC3)ccc2O[C@@H]1CN(C)Cc1ccc(C(F)(F)F)cc1,-2.69% (inactive),1.55,2.15
Nc1nc(SCC(=O)NCCN2CCOCC2)nc2sc3c(c12)CCC3,4% (inactive),8.61,-0.37
CC[C@H]1OC(=O)[C@H](C)[C@@H](O[C@H]2C[C@@](C)(OC)[C@@H](O)[C@H](C)O2)[C@H](C)[C@@H](O[C@@H]2O[C@H](C)C[C@H](N(C)C)[C@H]2O)[C@](C)(O)C[C@@H](C)[C@@H]2N[C@@H](COCCOC)O[C@H]([C@H]2C)[C@]1(C)O,-22.6% (active),-9.78,5.64
Cc1cccc(CS(=O)(=O)c2ncc(Cl)c(C(=O)Nc3ccc(F)cc3)n2)c1,6.16% (inactive),2.7,-4.49
O=C(COC(=O)Cc1ccc(Br)cc1)Nc1c(F)c(F)c(F)c(F)c1F,-24.2% (active),-11.5,3.44
O=C(NNC(=S)Nc1ccc(Br)cc1Cl)c1ccco1,-55.5% (inactive),-76.6,-26.1
C[C@@H]1CN([C@H](C)CO)C(=O)Cc2cc(N(C)C)ccc2O[C@H]1CN(C)C(=O)NC1CCCCC1,-0.659% (inactive),5.18,-1.29
CC(C)NC(=O)N(C)C[C@H]1Oc2ccc(N)cc2C(=O)N(C)C[C@@H]1C,0.734% (inactive),6.88,-0.42
CCOC(=O)c1c(CC(C)C)csc1/N=C/C1=C(O)CCCC1=O,-13.2% (inactive),-8.82,21.8
Cc1cccc(CN2CCN(C3CN(Cc4cn(Cc5ccccc5F)nn4)S(=O)(=O)C3)CC2)c1 (stereo not drawn),6% (inactive),11,-3.05
COc1ccc2c3c([nH]c2c1)[C@@H](CO)N(C(=O)CN1CCOCC1)CC31CCN(C)CC1,1.95% (inactive),7.83,0.695

Structure (SMILES),GFP signal change (wild-type ribosome),OD600 change [%],RFP signal change [%]
CSc1ccccc1OCc1cc(C(=O)N(C)CCc2c(C)n[nH]c2C)no1,-27.9% (inactive),-25.7,-4.44
CO[C@@H]1CN(C)C(=O)c2ccc(NS(C)(=O)=O)cc2OC[C@@H](C)N(C(=O)C2CCOCC2)C[C@@H]1C,2.81% (inactive),-0.862,-0.242
Cc1cc([N+](=O)[O-])ccc1NS(=O)(=O)c1ccccc1,-10.6% (inactive),-35.5,-7.16
CN[C@H]1C[C@H]2c3[nH]c4c(-c5ccccc5)cccc4c3CCN2C(=O)[C@H]1[C@H](C)O,-35.6% (inactive),-70.1,-2.51
O=C(c1ccc(F)cc1)N1CC(=O)N2[C@@H](CO)[C@H](c3ccc(C4=CCCC4)cc3)[C@@H]2C1,4.17% (inactive),4.94,-0.136
COc1ccc(C(=O)NC2CCN(C(=O)Nc3ccc(F)cc3)CC2)cc1,3.88% (inactive),11.7,-0.144
Nc1nonc1-n1nnc(C(=O)N/N=C/c2ccc(Cl)cc2)c1-c1ccc2c(c1)OCO2,0.08% (inactive),0.681,-3.98
COc1cccc(NC(=O)Nc2ccc3c(c2)OC[C@@H](C)NC[C@@H](C)[C@H](OC)CN(C)C3=O)c1,0.255% (inactive),0.1,2.58
COc1ccc(NS(=O)(=O)c2ccc(N3CCN(CCO)CC3)c([N+](=O)[O-])c2)cc1,-3.32% (inactive),8.86,0.35
CO[C@H]1CN(C)C(=O)c2ccc(NC(=O)C3CC3)cc2OC[C@H](C)N(C(=O)CN2CCOCC2)C[C@@H]1C,2.07% (inactive),1.32,-3.59
Cc1cc(C(=O)OCC(=O)N2c3ccccc3NC(=O)C2(C)C)c(C)n1-c1ccccc1,-9.02% (inactive),-33.1,-9.39
O=C(NCCS(=O)(=O)N1CCN(c2ccccc2)CC1)c1ccco1,-1.63% (inactive),-7.54,-1.71
COc1ccccc1N1CCN(C(=O)c2cc3c(-c4ccc(Cl)cc4)nn(C)c3s2)CC1,0.925% (inactive),11.2,2.25
C[C@@H]1CN([C@H](C)CO)C(=O)c2cccc(NC(=O)CCCCCC(=O)Nc3ccccc3N)c2O[C@H]1CN(C)CC1CCCCC1,-16.1% (inactive),-30.3,-6.11
CCOc1ccccc1NC(=S)C(=C([O-])c1ccc2c(c1)OCCO2)[n+]1ccc(CC)cc1,-17.2% (active),-16.2,11.5
O=C([C@@H]1[C@@H](CO)[C@@H]2Cn3c(ccc(C4=CCCCC4)c3=O)[C@H]1N2Cc1nccs1)N1CCCCC1,-2.47% (inactive),3.59,1.3
CO[C@@H]1CN(C)C(=O)c2cc(NC(=O)Nc3ccc4c(c3)OCO4)ccc2OC[C@@H](C)NC[C@@H]1C,4.25% (inactive),10.8,-0.511
C[C@H]1CN([C@@H](C)CO)C(=O)Cc2cc(NC(=O)C3CC3)ccc2O[C@H]1CN(C)S(=O)(=O)c1ccc(Cl)cc1,-2.58% (inactive),-5.07,2.87
Cc1ccc(OCCCn2c(=O)oc3ccccc32)cc1,-33.5% (active),-20.9,-1.83
